Data published in ChEMBL document CHEMBL3988442, “University of Dundee, Small-Polar-MMV Screening Library” (2021).
Out of some 69,000 compounds screened, about 950 (1.4%) showed an effect of 50% or more. The list comes from a sample in which strong results are over-represented; it also holds similar structures and randomly drawn compounds.

The compounds below were run on Mycobacterium tuberculosis (assay: Cornell M. t heat shock assay; also: in the data most compounds retested in dose-response had high values).
Type: functional, organism-based
Design: dose or concentration left out as unconfirmed

Row | Compound | Percent Effect
1 | Fc1ccc(COCC2CCN(Cc3ccccn3)CC2)cc1.O=C(O)C(=O)O | -21.79%
2 | C[C@@H](N)C(=O)N1CC2(CCNCC2)c2cc(Cl)ccc21.Cl.Cl | -22.5%
3 | O=C(O)C(F)(F)F.O=C(c1ccco1)N1C[C@@H]2OCCN(c3ncccn3)[C@@H]2C1 | -4.269%
4 | COc1cccc(Nc2nc(-c3ccncc3)nc3c2CNCC3)c1.Cl | 9.794%
5 | Cc1cnc(N2CC[C@H]3[C@@H]2CCC(=O)N3c2ccccc2)nc1.O=C(O)C(F)(F)F | 36.02%
6 | Cc1cc(C(=O)N2CCN(c3nc4ccccc4s3)CC2)no1 | -15.49%
7 | CN(C)c1ccc(NC(=O)NCC2CCOC2)cn1 (stereo not given) | 74.68%
8 | COC(=O)C(NC(=O)c1ccc(N(C)C)nc1)c1ccccc1 (stereo not given) | 22%
9 | COCCN1CCO[C@H]2CN(Cc3cccc(C)n3)C[C@H]21.O=C(O)C(F)(F)F.O=C(O)C(F)(F)F | -1.731%
10 | Cc1ncc2c(n1)CCCC2NC(=O)c1ccc(Cn2cccn2)cc1 (stereo not given) | 72.35%
11 | COc1nccnc1-c1cccc(-c2ccn(CC3COCCO3)n2)c1 (stereo not given) | -10.15%
12 | Cc1cc(N2CCN(Cc3cn(C)nc3C)CC2)cc(C2CCCN2)n1.Cl (stereo not given) | -11.47%
13 | CCc1[nH]c2c(CNc3nccc(N)n3)cc(F)cc2c1C | 15.63%
14 | Cc1cnc(Nc2cccc(C3CCCN3Cc3cn(C)nc3C)n2)s1 (stereo not given) | 104.4%
15 | CCCc1cc(=O)[nH]c(-n2nc(C3CC3)cc2N)n1 | 101.7%
16 | Cl.Fc1ccccc1CNc1ccnc(C2CCNCC2)c1 | -7.114%
17 | CN1C[C@@H]2CN(C(=O)C3CC=CC3)C[C@@H]2C1=O | -1.029%
18 | Cc1cnc(C(=O)N2CCCC(c3c(C)c(=O)nc4n3CCC4)C2)cn1.Cl (stereo not given) | -2.984%
19 | CS(=O)(=O)N1CCCC(c2nc(-c3ccccc3)c[nH]2)C1 (stereo not given) | -20.18%
20 | COc1cccc(C(=O)NC(c2ccccn2)[C@H]2CC[C@H](CN)CC2)c1 (stereo not given in full) | 14.74%

Row | Compound | Percent Effect
21 | Cl.N#Cc1cccnc1OC1CCNCC1 | -9.035%
22 | O=C(c1ccc(-c2cccc3c2CCNC3)o1)N1CCCCC1 | 37.05%
23 | Cc1cn2c(n1)C(CNCC1=Cc3cc(Cl)ccc3OC1)CCC2 (stereo not given) | 99%
24 | CCCn1cc(-c2ccnc(NC3CCc4ccccc43)n2)c(C)n1 (stereo not given) | 18.89%
25 | O=C(C1CCC1)N1C[C@@H]2CCN(c3cccnc3)C[C@@H]2C1.O=C(O)C(F)(F)F | -23.64%
26 | O=C(C1CCC1)N1C[C@@H]2CC[C@H](C1)N(S(=O)(=O)c1ccccc1)C2 | -12.74%
27 | CC1CN(CC2CCCCC2)CCN1c1ccc2nncn2n1 (stereo not given) | 16.09%
28 | CCN(CC)Cc1cn2c(n1)CN(C(=O)c1cc(C)on1)CC2.O=C(O)C(F)(F)F | -2.302%
29 | COc1ccc(NC(=O)Cn2nc(C)c(C(C)=O)c2C)cc1 | 105.6%
30 | Cc1cnn(C2CN(Cc3nc4cc(Cl)ccc4n3C)C2)c1 | 84.58%
31 | C1CC(CN2C[C@H]3CC[C@@H]2CN(Cc2noc(C4CCCC4)n2)C3)C1 | 69.475%
32 | Cc1cccnc1C(Cc1ccsc1)NC(=O)Cn1cccnc1=O (stereo not given) | -0.9287%
33 | CCc1ccc(C2CCCN2C(=O)NCC(=O)NCC(C)C)o1 (stereo not given) | -12.75%
34 | O=C(O)C(F)(F)F.c1ccc(N2CCC3(CCCN(c4ncccn4)C3)C2)nc1 (stereo not given) | -26.18%
35 | Cc1nn(C)cc1CN1CCc2c(nc(-c3ccccn3)[nH]c2=O)C1 | 2.88%
36 | O=C(O)Cn1ccc(=O)c2cc(Cl)ccc21 | 63.91%
37 | O=C(O)C(F)(F)F.O=C1COC2(CCN(C(=O)c3ccco3)CC2)CN1Cc1ccccn1 | -21.74%
38 | O=C(O)C(F)(F)F.O=C(c1ccoc1)N1CC[C@@H](N2CCOCC2)[C@@H]1Cc1ccccc1 | -25.18%
39 | COc1cccc(Nc2nc(N3CCCC3)nc3c2CNCC3)c1.Cl | 69.1%
40 | Cc1nc2ccccc2nc1CN1CCCCC1Cn1cccn1 (stereo not given) | 5.148%

Row | Compound | Percent Effect
41 | C=C(C)COc1cccc(CNCc2nc3ccccc3c(=O)[nH]2)c1 | 22.25%
42 | O=c1cc(CN2CC[C@H]3CC[C@@H](C2)N3)c2cccc3c2n1CCC3 | -15.55%
43 | CN(C)c1cccc(CNC(=O)Nc2ccc3[nH]nnc3c2)n1 | -8.207%
44 | Cc1cc(NCc2nnc3n2CCC3)n2nc(C)c(C)c2n1 | -14.51%
45 | CCCc1cc(NCCN2CCNC2=O)n2nccc2n1 | -6.778%
46 | Cc1cnc(CN(C)C2CCN(CC(=O)Nc3nncs3)C2)o1.O=C(O)C(F)(F)F (stereo not given) | -4.89%
47 | Cc1c(Cl)cccc1S(=O)(=O)N1C[C@@H]2CC[C@H](C1)N(C)C2=O | -18.96%
48 | CC(=O)N(C)[C@H]1CC[C@]2(CC1)CNC(=O)c1cc(C)ccc1O2 | 5.316%
49 | COCCN(C/C=C/c1ccccc1)Cc1[nH]cnc1C | -1.061%
50 | CN1CCC(c2nnc3ccc(C(=O)NC4CCCC4)cn23)C1.O=C(O)C(F)(F)F (stereo not given) | -23.72%
51 | COCCNC(=O)Cn1ccc2ccc(F)cc21 | 14.54%
52 | Cc1oc(-c2ccccc2)nc1CC(=O)NC1=NCCS1 | 20.62%
53 | O=C(O)C(F)(F)F.c1cnc(N2CCCC3(CCN(CC4CCOC4)CC3)C2)nc1 (stereo not given) | -17.62%
54 | CCCOC1CCCN(Cc2nc(-c3ccc(F)cc3F)oc2C)C1 (stereo not given) | -26.76%
55 | COc1ccc(C2CCCN2S(=O)(=O)N(C)C)cc1 (stereo not given) | -0.3722%
56 | CCCS(=O)(=O)NCc1ncc(C)c(OC)c1C | 51.82%
57 | COc1ccc(CCC2CCCCN2)cc1.Cl (stereo not given) | -16.14%
58 | O=C(O)C(F)(F)F.O=C(c1ccc(F)cc1)N1C[C@@H]2CCN(c3cccnc3)C[C@@H]2C1 | -7.242%
59 | Cc1ccsc1C1CCCCCN1Cc1cn(C)nc1C (stereo not given) | 17.22%
60 | O=C(NCc1ccco1)[C@H]1COC[C@H]2CN(Cc3ccccn3)C[C@H]21.O=C(O)C(F)(F)F.O=C(O)C(F)(F)F | -5.073%
